Source: PubChem BioAssay (NCI)
About 79,000 compounds went through this panel and 15% of them were active in at least one assay; those are over-represented in the sample as a whole. Calls of active or inactive are those of the source. No stated cut-off is given here; in the data, active means growth inhibition above about 70%; inactive means the rest.

Key:
[1] = NCI Yeast Anticancer Drug Screen. Data for the mlh1 rad18 strain (AID 175); conditions: S. cerevisiae mlh1 rad18 strain growth inhibition, active compounds read high
How it was run: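 Steps: expose repair-defective yeast to compound; measure growth; express inhibition against vehicle-treated controls.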

[2] = NCI Yeast Anticancer Drug Screen. Data for the rad18 strain (AID 177); conditions: S. cerevisiae rad18 mutant growth inhibition, active compounds read high
How it was run: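 Measured value is growth inhibition of a yeast strain bearing a DNA repair alteration, referenced to vehicle-treated cells.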

[3] = NCI Yeast Anticancer Drug Screen. Data for the rad52 strain (AID 147);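 further: 0% = growth of vehicle-treated control cultures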; conditions: S. cerevisiae rad52 mutant growth inhibition, active compounds read high
How it was run: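 Here a repair-compromised yeast strain receives each compound; its growth is then quantified and normalised to vehicle-only controls.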

[4] = NCI Yeast Anticancer Drug Screen. Data for the rad50EPP+ strain (AID 151);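 further: 0% = growth of vehicle-treated control cultures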; conditions: S. cerevisiae rad50 mutant strain, active compounds read high
How it was run: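 Read-out is yeast growth inhibition relative to vehicle; cells used were the rad50EPP+ strain.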

[5] = NCI Yeast Anticancer Drug Screen. Data for the rad50 strain (AID 155);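 further: 0% = growth of vehicle-only cultures of the same strain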; conditions: S. cerevisiae rad50 strain growth inhibition, active compounds read high
How it was run: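 DNA repair mutant yeast, compound exposure, growth read-out; inhibition is taken relative to vehicle.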

[6] = NCI Yeast Anticancer Drug Screen. Data for the mec2-1 strain (AID 157); conditions: S. cerevisiae mec2-1 strain, active compounds read high
How it was run: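 Using mec2-1 yeast: add compound, measure growth, express inhibition versus vehicle-treated cultures.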

[7] = NCI Yeast Anticancer Drug Screen. Data for the rad14 strain (AID 159);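 further: 0% = growth of vehicle-treated control cultures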; conditions: S. cerevisiae rad14 strain growth inhibition, active compounds read high
How it was run: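 DNA repair-defective yeast, compound-exposed; % growth inhibition derived by comparison with vehicle-treated controls.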

[8] = NCI Yeast Anticancer Drug Screen. Data for the CLN2oe strain (AID 163);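 further: 0% = growth of vehicle-only control cultures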; conditions: S. cerevisiae CLN2oe strain, active compounds read high
How it was run: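 Whole-cell yeast growth assay. A strain engineered for altered cell-cycle control received compound, and inhibition relative to vehicle-treated cultures was recorded.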

[9] = NCI Yeast Anticancer Drug Screen. Data for the cln2 rad14 strain (AID 165);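 further: 0% = growth equal to vehicle treated cultures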; conditions: S. cerevisiae cln2 rad14 strain, active compounds read high
How it was run: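 Yeast strain cln2 rad14, bearing defects in cell cycle control and DNA repair, serves as the test system; values reflect growth inhibition compared with vehicle.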

[10] = NCI Yeast Anticancer Drug Screen. Data for the bub3 strain (AID 167); conditions: S. cerevisiae bub3 mutant strain, active compounds read high
How it was run: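 In this screen, a yeast mutant lacking normal mitotic checkpoint function is challenged with compound. Relative growth versus vehicle gives the inhibition value.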

[11] = NCI Yeast Anticancer Drug Screen. Data for the wt2 strain (AID 169);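 further: 0% = growth of vehicle-treated yeast cultures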; conditions: S. cerevisiae wt2 strain growth inhibition, active compounds read high
How it was run: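 Treated yeast vs. vehicle-treated yeast: growth inhibition determined.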

[12] = NCI Yeast Anticancer Drug Screen. Data for the mlh1 strain (AID 171);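 further: 0% = growth of vehicle-treated control cultures of the same strain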; conditions: S. cerevisiae mlh1 strain growth inhibition, active compounds read high
How it was run: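 A yeast strain with a defined genetic lesion serves as the test organism. Cultures receive compound or vehicle, and growth is measured.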

[13] = NCI Yeast Anticancer Drug Screen. Data for the sgs1 strain (AID 173);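 further: 0% = growth of vehicle-only control cultures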; conditions: S. cerevisiae sgs1 mutant, active compounds read high
How it was run: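 A genetically defined yeast mutant is incubated with the test compound, and its growth is compared to that of the same strain given vehicle.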

[14] = at 5.0 µM (retest, dose inferred, filed as 0.5)
[15] = at 50.0 µM (retest, dose inferred, filed as 5.0)

Measured: growth inhibition

S=C1SCN(CCc2ccccc2)CN1CCc1ccccc1
inactive: [1]; [14] -9% | [1]; at 50.0 µM 58% | [2]; at 1.2 µM 15% | [2]; at 3.7 µM 25% | [2]; at 11.0 µM 47% | [2]; at 33.0 µM 65% | [2]; at 100.0 µM 39%
active: [1]; [15] 80%

CCCCCCCCCCCCCC(=O)OC(C)CCC1CCCO1 (stereo not drawn)
inactive: [3]; at 1.2 µM -2% | [3]; at 3.7 µM 0% | [3]; at 11.0 µM 2% | [3]; at 33.0 µM 1% | [3]; at 100.0 µM -8% | [4]; at 1.2 µM 2% | [4]; at 3.7 µM 2% | [4]; at 11.0 µM -2% | [4]; at 33.0 µM -4% | [4]; at 100.0 µM -6% | [5]; at 1.2 µM 1% | [5]; at 3.7 µM 0% | [5]; [14] 3% | [5]; at 11.0 µM 0% | [5]; at 33.0 µM -7% | [5]; [15] 15% | [5]; at 50.0 µM 19.4% | [5]; at 100.0 µM -4% | [6]; at 1.2 µM 0% | [6]; at 3.7 µM -1% | [6]; [14] 13% | [6]; at 11.0 µM -6% | [6]; at 33.0 µM 1% | [6]; [15] 5% | [6]; at 50.0 µM 23.5% | [6]; at 100.0 µM -1% | [7]; at 1.2 µM -2% | [7]; at 3.7 µM -6% | [7]; at 11.0 µM 0% | [7]; at 33.0 µM 3% | [7]; at 100.0 µM -4% | [8]; at 1.2 µM 1% | [8]; at 3.7 µM 2% | [8]; at 11.0 µM 2% | [8]; at 33.0 µM 4% | [8]; at 100.0 µM 14% | [9]; [15] 39% | [9]; at 50.0 µM 37.1% | [10]; at 1.2 µM 1% | [10]; at 3.7 µM -1% | [10]; [14] 31% | [10]; at 11.0 µM -1% | [10]; at 33.0 µM -1% | [10]; [15] 1% | [10]; at 50.0 µM 34.6% | [10]; at 100.0 µM -1% | [11]; at 1.2 µM -3% | [11]; at 3.7 µM -3% | [11]; at 11.0 µM -2% | [11]; at 33.0 µM -3% | [11]; at 100.0 µM -6% | [12]; at 1.2 µM -1% | [12]; at 3.7 µM 3% | [12]; at 11.0 µM 2% | [12]; at 33.0 µM 3% | [12]; at 100.0 µM 4% | [13]; at 1.2 µM -1% | [13]; at 3.7 µM 1% | [13]; at 11.0 µM 1% | [13]; at 33.0 µM 3% | [13]; at 100.0 µM 1% | [1]; [14] -2% | [1]; [15] 37% | [1]; at 50.0 µM 20.8% | [2]; at 1.2 µM 0% | [2]; at 3.7 µM 1% | [2]; at 11.0 µM -3% | [2]; at 33.0 µM -4% | [2]; at 100.0 µM -5%
active: [9]; [14] 81%
